Sampled rows, rich in hits. Any-hit rate of the full collection: about 2.7%.
HIV Env fusion – blocks HIV Env-driven cell-cell fusion | HeLa-JRFL Env/CEM21 cell fusion, luciferase | 1.1% of 360,000 active | inhibition, % at 12.3 µM | AID 651610;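 active = mean replicate inhibition score of at least 50 and every replicate individually at or above 50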;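 also: 0% = plate neutral controls and 100% = maraviroc near 300 nM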
PGC1a acetyl inh – PGC1a acetylation modulation, inhibitor mode; U2OS PGC1a acetylation, AlphaScreen anti-acetyl-lysine; with virally co-expressed GCN5 acetyltransferase; 0.17% of 350,000 active; AID 651687; inhibition, % at 15.6 µM;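 active = every replicate shows inhibition of at least 40%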;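 also: 0% = neutral control wells and 100% = positive control wells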
INS-1E GSIS act – primary screen for activators of insulin secretion dependent on glucose, INS-1E cells, GLuc reporter luminescence; INS-1E GLuc reporter insulin secretion, 2-3 h; activation, % at 16.6 µM; 0.61% of 370,000 active; AID 743287;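 active = lowest replicate activation of at least 40%, so every replicate reaches that level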;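 also: 0% = median of neutral control wells and 100% = median of IBMX positive control wells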
EWS-Fli inh – inhibitors of EWS/Fli oncoprotein transcriptional activity; A673 NR0B1-luciferase reporter, viability-normalised; 0.67% of 350,000 active; inhibition, % at 12.6 µM;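 active = mean inhibition of at least 50% after viability correction, with every replicate also passing that limit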;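 also: firefly luciferase signal divided by Alamar Blue viability fluorescence both relative to DMSO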
PAX8 inh HTS – lowers PAX8-driven luciferase in RMG-I cells; 1.2% of 360,000 active; inhibition, % at 12.6 µM; RMG-I TPO-luciferase reporter, SteadyGlo, 24 h;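 active = mean replicate inhibition at least 60% with every replicate also reaching 60%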;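 also: luciferase light reporting Pax8 driven TPO promoter activity; plate controls were median of neutral control wells for no effect and mitoxantrone controls for full effect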
F508del corr – CFTR F508del correction in bronchial cells. AID 720511. CFBE cells, YFP halide quenching; stimulated with forskolin plus potentiator P3; % fluorescence drop versus neutral controls. 0.36% of 350,000 active. activity (quench increase), % at 7.58 µM;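 active = mean added fluorescence quench of at least 8% versus neutral control, with both replicates also reaching 8%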;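 also: cells transiently co-express mutant CFTR-F508del with the halide-sensitive YFP; corrector assay measuring rescue of mutant channel to the surface after 24 h compound exposure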
Active calls of the source: *; u = inconclusive; x = no result given; ! = a repeat was not active; [ ] = dose if it differs, or a comment.

SMILES	HIV Env fusion	PGC1a acetyl inh	INS-1E GSIS act	EWS-Fli inh	PAX8 inh HTS	F508del corr
Brc1ccc(CN2CCN(Cc3c[nH]c4ccccc34)CC2)cc1	18.3	x	-44.7	21.3	12.1	-1.0
O=C(Nc1cccc(OC(F)(F)F)c1)C1Cc2c(-c3ccccc3Oc3ccccc3)ccnc2O1 (stereo unspecified)	59.2*	x	x	19.6	20.2	0.5
COc1ccc(NC(=O)C2CCCN2S(=O)(=O)c2ccc3c(c2)CCC(=O)N3)cc1Cl (stereo unspecified)	84.9*	0.8	2.5	2.6	11.0	-1.1
O=C(C[C@H]1C[C@@H]2c3cc(NC(=O)C4CCC4)ccc3O[C@@H]2[C@H](CO)O1)NCC(F)(F)F	-54.4[16.7 µM]	10.2	3.0	-4.1	-8.6	-0.7
Cn1nnnc1Sc1ncnc2scc(-c3cccc(F)c3)c12	-26.9	-11.4	21.5	29.4	104.7*	-11.1
Cc1ccc(-c2cnc3c(c2)C(=O)N([C@H](C)CO)C[C@H](C)[C@H](CN(C)C(=O)Cc2ccccc2)O3)cc1	27.4[16.7 µM]	-13.5	-15.8	-11.3	x	-1.1
COc1ccc2oc(C(=O)Nc3nnc(C)s3)c(C)c2c1	-28.9	1.6	52.7*	38.6	-191.2	1.6
COc1cccc(S(=O)(=O)N(C)C[C@@H]2Oc3ncc(-c4cccc(C(F)(F)F)c4)cc3C(=O)N([C@H](C)CO)C[C@@H]2C)c1	x	-0.8	-25.7	10.3	31.8	0.2
CC[C@@H]1CC=CC[C@@H](C)Oc2ccccc2C(=O)N(C)[C@H](Cc2ccccc2)C(=O)N1 (mixture of isomers)	x	x	3.9	x	x	x
C[C@H]1CN([C@@H](C)CO)C(=O)c2cc(C#CCc3ccccc3)cnc2O[C@H]1CN(C)C(=O)Cc1cccnc1	-36.0[16.7 µM]	-9.5	-5.6	-9.0	x	1.0
O=C(CN1CCCN(Cc2ccc(F)cc2Cl)C1=O)NC1CCCCCCC1	72.2*	3.5	-21.9	x	x	x
C[C@@H]1CN([C@H](C)CO)C(=O)c2cc(NS(=O)(=O)c3cn(C)cn3)ccc2O[C@@H](C)CCCCO[C@H]1CN(C)CC1CCCCC1	10.4[16.7 µM]	x	-7.1	-2.4	-6.4	-0.3
COC(=O)C1=C(C)N(Cc2cccc(C(F)(F)F)c2)C(=NCc2ccc(OC)cc2)NC1c1cccc(C(F)(F)F)c1 (stereo unspecified)	25.1	x	x	49.9	77.0*	2.7
C=CCNc1cc(C)oc(=O)c1C(=O)CCC	11.3	-6.6	70.9*	x	x	x
CCCN(CC(=O)Nc1ccccc1OC)C(=O)c1cccc(S(=O)(=O)NCc2ccccc2)c1	90.1*	x	-38.3	-0.2	1.2	-1.0
C[C@@H]1CN([C@H](C)CO)S(=O)(=O)c2ccc(C#CC3CC3)cc2O[C@@H]1CN(C)Cc1cccnc1	12.1[16.7 µM]	-2.8	-4.8	4.9	x	-1.5
Nc1c(C(=O)N2CCOCC2)sc2nc3c(cc12)CCCC3	19.5	4.2	0.1	31.4	70.6*	0.7
CCCNC(=O)N1[C@H](C#N)[C@H](c2ccc(-c3ccc(C(=O)N(C)C)cc3)cc2)[C@@H]1CO	68.1*[16.7 µM]	-8.5	-43.5	25.7	-4.8	2.2
CCC(=O)NC(c1ccc(OC)cc1)c1cc(Cl)c2cccnc2c1O (stereo unspecified)	46.4	2.8	14.2	-12.5	29.1	-4.2
Cc1ccc(S(=O)(=O)N(C)C[C@H]2Oc3ccc(NC(=O)Nc4ccc(C(F)(F)F)cc4)cc3CC(=O)N([C@H](C)CO)C[C@@H]2C)cc1	11.1[16.7 µM]	-1.6	-10.1	-4.2	81.6*	0.3
CC=Cc1ccc2n(c1=O)C[C@@H]1[C@@H](CO)[C@H](C(=O)N(C)C)N(CCC)[C@H]21 (mixture of isomers)	x	1.1	23.9	-1.4	x	0.8
COc1ccc(NC(=O)Nc2ccc3c(c2)C(=O)N([C@H](C)CO)C[C@H](C)[C@@H](CN(C)S(=O)(=O)c2c(C)noc2C)OCCCC[C@H](C)O3)cc1	u	-5.7	-5.0	2.4	5.8	1.6
O=C(Nc1cc(F)ccc1F)N1C[C@H]2[C@@H](c3ccccc31)[C@H](CO)N2CC1CCCC1	x	-5.5	8.9	-2.1	-5.6	0.3
O=C(C1CCCCC1)N1CC2(C1)[C@H](c1ccccc1)[C@H](CO)N2CCC(F)(F)F	x	4.2	-10.4	18.2	-14.0	5.3
CC(C)COc1ccc(-c2nnc(-c3ccco3)o2)cc1	-165.4	x	x	x	x	x
SMILES	HIV Env fusion	PGC1a acetyl inh	INS-1E GSIS act	EWS-Fli inh	PAX8 inh HTS	F508del corr
C[C@@H]1CN([C@@H](C)CO)C(=O)c2cc(NC(=O)Nc3ccc(C(F)(F)F)cc3)ccc2O[C@H]1CN(C)Cc1ccc(Cl)c(Cl)c1	x	-2.8	3.6	-8.2	x	7.0
O=C1CCCCCN1C(=O)c1ccccc1	x	4.4	x	-3.5	-9.7	-4.5
COc1ccccc1NC(=O)N[C@@H]1CC[C@H](CCn2cc(-c3ccccc3)nn2)O[C@H]1CO	-19.2[16.7 µM]	-6.8	-13.8	7.1	3.6	1.1
C[C@H]1CCCCO[C@H](CN(C)C(=O)Nc2ccc(C(F)(F)F)cc2)[C@@H](C)CN([C@@H](C)CO)C(=O)c2cc(NS(=O)(=O)c3ccc(F)cc3)ccc2O1	77.5*[16.7 µM]	-2.6	-11.6	4.3	83.9*	-0.2
C[C@H]1CN([C@@H](C)CO)C(=O)Cc2cc(NC(=O)CCC(F)(F)F)ccc2O[C@H]1CN(C)S(=O)(=O)c1ccc(F)cc1	x	0.0	2.0	57.5*!	12.6	-0.8
Cc1ccc2nc(NC(=O)CCCc3nc4ccccc4s3)sc2c1	x	10.7	-18.6	x	x	x
O=C(NNC(=O)c1ccncc1)Nc1ccccc1	-0.5	6.7	6.1	0.4	-0.3	0.6
COc1ccc(-c2[nH]ncc2-c2ccc(Cl)cc2)c(O)c1	x	-3.9	x	x	x	x
CC(C)c1cn(CC[C@H]2CC[C@@H](NC(=O)C3CC3)[C@H](CO)O2)nn1	-54.2[16.7 µM]	7.4	1.2	-11.9	5.7	-1.2
Cc1cc(C)c2c(N)c(C(=O)Nc3ncc(C)s3)sc2n1	21.1	2.4	x	x	103.6*	x
O=S(=O)(N1CCOCC1)n1c(Cc2ccccc2)nc2ccccc21	x	-5.9	49.4*	x	x	x
O=C(C[C@H]1CC[C@H]2[C@@H](COC[C@@H](O)CN2Cc2ccc(Oc3ccccc3)cc2)O1)N1CCCCC1	x	-7.4	-14.5	19.7	99.8*	-1.2
COc1ccc2c3c([nH]c2c1)[C@@H](CO)NCC31CCN(Cc2ccc(F)cc2)CC1	x	4.6	-10.9	-6.3	-4.8	0.0
CCCCCC(=O)N1C[C@H](n2cc(-c3ccc(F)cc3)nn2)[C@@H](O)C[C@@H]1c1ccc(C)cc1	1.2	66.6*	-33.5	5.0	5.7	-3.3
CCC(=O)N(C)C[C@@H]1Oc2ncc(C#Cc3ccccc3)cc2C(=O)N([C@H](C)CO)C[C@@H]1C	18.8[16.7 µM]	0.5	-5.4	-7.1	x	3.6
CCCn1nc(NC(=O)c2ccco2)c2cc3ccccc3nc21	-89.5	x	44.9*	x	-9.3	x
Cc1ccc(S(=O)(=O)Oc2ccccc2)cc1	-29.0	0.1	17.6	-32.6	-29.6	0.1
Cc1ccc(C(=O)Oc2ccc(-c3nccc(-c4ccccn4)n3)cc2)cc1	x	-10.8	56.4*	x	x	x
CC(C)OP(=O)(OC(C)C)C(Nc1ccc([N+](=O)[O-])cc1)c1cccc([N+](=O)[O-])c1 (stereo unspecified)	3.9	x	-33.1	10.1	25.7	1.2
COc1cccc2c1C(=O)C=C(C)C2=O	x	x	-13.4	23.8	28.1	15.7*
CCOC(=O)c1cnc(SCC(=O)Nc2cc(OC)ccc2OC)nc1N	73.9*	-13.9	x	x	17.0	x
O=C(NCc1ccc(Cl)cc1)C(=O)NCC(c1cccnc1)N1CCN(c2ccc(F)cc2)CC1 (stereo unspecified)	62.4*	x	-19.6	4.8	22.4	-2.2

Bioassay records as filed in PubChem BioAssay.
